This note sets out measurements from PubChem BioAssay (NCI).

Common to all, as to assay: NCI-60 one-dose screen, 48 h (100 = growth as untreated, 0 = no growth, -100 = all killed)
In one experiment the test system is K-562 leukemia. The following applies: 10 µM unless noted.
In another experiment the test system is MDA-MB-231 breast. To be noted: 10 µM unless noted.
A further experiment concerns RXF 393 renal. To be noted: 10 µM unless noted.
The test system of the next experiment is SF-268 CNS. To be noted: 10 µM unless noted.
The test system of a further experiment is SF-295 CNS. To be noted: 10 µM unless noted.
Another experiment deals with SF-539 CNS. The following applies: 10 µM unless noted.
The next experiment relates to UACC-257 melanoma. The following applies: 10 µM unless noted.
The next experiment has as its system M14 melanoma. To be noted: 10 µM unless noted.
Another experiment concerns HCT-15 colon. To be noted: 10 µM unless noted.
The subject of another experiment is HT29 colon. The following applies: 10 µM unless noted.
A further experiment deals with SNB-75 CNS. The following applies: 10 µM unless noted.
For a further experiment, the system named is SNB-19 CNS. To be noted: 10 µM unless noted.
For a further experiment, the system named is U251 CNS. To be noted: 10 µM unless noted.
Another experiment relates to PC-3 prostate. The following applies: 10 µM unless noted.
The next experiment concerns SK-MEL-5 melanoma. The following applies: 10 µM unless noted.
The subject of a further experiment is UACC-62 melanoma. To be noted: 10 µM unless noted.
Another experiment relates to LOX IMVI melanoma. To be noted: 10 µM unless noted.
The subject of a further experiment is SK-MEL-28 melanoma. To be noted: 10 µM.
For a further experiment, the system named is SK-MEL-2 melanoma. The following applies: 10 µM unless noted.
Another experiment relates to MALME-3M melanoma. The following applies: 10 µM unless noted.

This is part of a sample that, as a whole, favours compounds with a hit. Of some 83,000 tested, about 20% had one in any assay.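 48-hour exposure, single concentration, 96-well plates; percent growth endpoint where 0 means no net growth. Active: below 10.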 Unmarked numbers belong to inactive results. Activity calls are given as the source filed them.

In the case of `O=C(Nc1ccc(-c2nc3cc4ccccc4cc3[nH]2)cc1)c1cccc(Br)c1`, the growth was 26.7% in the experiment with K-562 leukemia; 69.2% in the experiment with MDA-MB-231 breast; 29% with RXF 393 renal; 37% in the experiment on SF-268 CNS; -36.3% (active) with SF-295 CNS; 30.8% in the experiment with SF-539 CNS. The growth in the experiment on UACC-257 melanoma is 42.3%; in the experiment with M14 melanoma it was 34.2%; in the experiment with HCT-15 colon, 22.3%; in the experiment on HT29 colon, 12.4%; with SNB-75 CNS, 66.2%; with SNB-19 CNS it was 36.2%. In addition, the growth with U251 CNS was 25.9%; with PC-3 prostate, 51.1%; with SK-MEL-5 melanoma it was 37.1%; with UACC-62 melanoma it was 39%; in the experiment on LOX IMVI melanoma, -6.26% (active); with SK-MEL-28 melanoma, 41.8%. Besides, the growth in the experiment on SK-MEL-2 melanoma was 49.4%.
Consider `COc1ccc(-c2cn[nH]c2-c2ccc(OC)c(O)c2)cc1`, for which the growth was 98.6% in the experiment on MALME-3M melanoma; 68.4% with MDA-MB-231 breast; 77.9% with SF-268 CNS; 81.7% in the experiment with SF-295 CNS; 76.9% with SF-539 CNS; 92.3% in the experiment with UACC-257 melanoma. Moreover, the growth in the experiment on HCT-15 colon is 50%; with HT29 colon, 94.3%; with SNB-75 CNS, 87.6%; in the experiment on SNB-19 CNS it was 76.5%; in the experiment with U251 CNS it was 63.1%; in the experiment on PC-3 prostate, 84%. Also, the growth is 59.5% in the experiment on LOX IMVI melanoma, 89.1% in the experiment on SK-MEL-28 melanoma and 42% in the experiment with SK-MEL-2 melanoma.
Regarding `O=C(c1ccccc1)N(CCc1ccc(Cl)cc1)C(=S)N(C(=O)c1ccccc1)c1ccccc1`, the growth was 58.3% with K-562 leukemia; 107% with MDA-MB-231 breast; 101% in the experiment with SF-268 CNS; 109% in the experiment on SF-295 CNS; 106% in the experiment on SF-539 CNS; 102% with UACC-257 melanoma. Besides, the growth in the experiment on M14 melanoma is 113%; with HCT-15 colon, 93.8%; with HT29 colon, 104%; with SNB-75 CNS it was 104%; with SNB-19 CNS, 109%; in the experiment with U251 CNS, 97%. In addition, the growth in the experiment with PC-3 prostate was 85.7%; in the experiment on SK-MEL-5 melanoma, 95.9%; with UACC-62 melanoma, 94.5%; in the experiment on LOX IMVI melanoma, 81.5%; in the experiment on SK-MEL-28 melanoma, 119%.
Regarding `O=C(O)c1cn(C2CC2)c2cc(N3CCN(C(=O)C[n+]4ccccc4)CC3)c(F)cc2c1=O`, the growth with MALME-3M melanoma is 99.5%; with MDA-MB-231 breast it was 105%; in the experiment with SF-268 CNS, 95.3%; with SF-295 CNS, 101%; in the experiment on SF-539 CNS it was 95.1%; in the experiment on UACC-257 melanoma, 101%. Moreover, the growth in the experiment on M14 melanoma is 106%; in the experiment with HCT-15 colon, 102%; with HT29 colon it was 109%; in the experiment with SNB-75 CNS, 97.2%; with SNB-19 CNS it was 99.4%; in the experiment on U251 CNS, 92.4%. For the same compound, the growth in the experiment on PC-3 prostate was 106%; in the experiment with SK-MEL-5 melanoma, 101%; in the experiment with UACC-62 melanoma it was 105%; in the experiment with LOX IMVI melanoma, 98.1%; in the experiment with SK-MEL-28 melanoma it was 112%; in the experiment with SK-MEL-2 melanoma, 96.5%.
As for `Cn1c(C(=O)c2cccc3ccccc23)nc2ccccc21`, the growth in the experiment on K-562 leukemia was 7.22% (active); in the experiment on MDA-MB-231 breast, 29.1%; with RXF 393 renal, 13.5%; in the experiment with SF-268 CNS, 2.01% (active); with SF-539 CNS it was -1.45% (active); in the experiment with UACC-257 melanoma it was -7.56% (active). Also, the growth in the experiment with M14 melanoma is -45.9% (active); with HCT-15 colon, 29.4%; in the experiment with HT29 colon it was 20.7%; in the experiment on SNB-75 CNS, 38.9%; with SNB-19 CNS, 10.3%; with U251 CNS it was 5.7% (active). Further, the growth was 27.7% in the experiment on PC-3 prostate; -38.1% (active) in the experiment with SK-MEL-5 melanoma; -27.2% (active) in the experiment with UACC-62 melanoma; 2.82% (active) in the experiment with LOX IMVI melanoma; 40.8% with SK-MEL-28 melanoma; 9.69% (active) with SK-MEL-2 melanoma.
Regarding `O=C(Cc1ccccc1)NC(c1ccc(Cl)cc1)c1c(O)ccc2ccccc12` (stereo not given), the growth in the experiment on K-562 leukemia is 8.85% (active); with MDA-MB-231 breast, -15.7% (active); with RXF 393 renal, -6.64% (active); with SF-268 CNS, 29.2%; in the experiment with SF-295 CNS, -36.4% (active); in the experiment with SF-539 CNS, 40%. Moreover, the growth is -9.13% (active) in the experiment with UACC-257 melanoma; 16.3% in the experiment with M14 melanoma; 15.4% in the experiment with HCT-15 colon; 12.8% with HT29 colon; 40% with SNB-75 CNS; 20.8% in the experiment on SNB-19 CNS. The growth is 1.3% (active) with U251 CNS; 3.12% (active) with PC-3 prostate; -49.5% (active) in the experiment on SK-MEL-5 melanoma; 5.84% (active) in the experiment with UACC-62 melanoma; 10.4% in the experiment on LOX IMVI melanoma; 36.6% in the experiment with SK-MEL-28 melanoma. In addition, in the experiment with SK-MEL-2 melanoma, the growth was -3.92% (active).
As for `CCOc1ccc2nc(C)cc(Nc3ccc(Br)cc3)c2c1`, the growth is 87.6% with K-562 leukemia; 109% in the experiment with MDA-MB-231 breast; 110% in the experiment on RXF 393 renal; 108% with SF-268 CNS; 110% with SF-295 CNS; 103% in the experiment with SF-539 CNS. In addition, the growth in the experiment on UACC-257 melanoma was 103%; in the experiment on HCT-15 colon, 82.2%; in the experiment with HT29 colon, 77.8%; with SNB-19 CNS, 101%; in the experiment with U251 CNS, 98.1%; with PC-3 prostate, 86.7%. The growth in the experiment with SK-MEL-5 melanoma was 97.1%; with UACC-62 melanoma, 103%; in the experiment with LOX IMVI melanoma, 106%; with SK-MEL-28 melanoma, 108%; with SK-MEL-2 melanoma, 109%.
For the compound `O=C(c1ccccc1)N(C(=S)NCCc1ccc(Cl)cc1)c1ccc(Cl)cc1`, the growth in the experiment with K-562 leukemia was 4.72% (active); in the experiment with MDA-MB-231 breast, 91.7%; in the experiment on SF-268 CNS, 33.2%; with SF-295 CNS it was 68.3%; in the experiment on SF-539 CNS, 36.9%; in the experiment on UACC-257 melanoma, 71.2%. In addition, the growth was 47.6% in the experiment on HCT-15 colon; 37.6% with HT29 colon; 74.8% in the experiment on SNB-75 CNS; 59.3% in the experiment with SNB-19 CNS; 47.8% in the experiment with U251 CNS; 66.2% in the experiment with PC-3 prostate. Further, the growth with SK-MEL-5 melanoma is 67.2%; with UACC-62 melanoma, 76.8%; with LOX IMVI melanoma, -16.6% (active); in the experiment on SK-MEL-28 melanoma it was 42.8%; in the experiment on SK-MEL-2 melanoma it was 40.7%.
